# Experimental data published in PubChem BioAssay (NCI).
# This is part of a sample that, as a whole, favours compounds with a hit. Of some 83,000 tested, about 20% had one in any assay.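 Testing used 96-well plates and a 48-hour single-concentration exposure. Example: -40 means 40% of the starting cells died.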 Active and inactive are the calls of the source. How the source made its calls: active means growth percent below 10; inactive means the rest.
# Tested on: NCI-H460 lung
# Test: NCI-60 one-dose screen, 48 h (100 = growth as untreated, 0 = no growth, -100 = all killed)
# Details: 10 µM unless noted
row,Compound,growth
1,CS(=O)(=O)Nc1cc(-c2ccc3ncc(C#N)c(NCc4cccc(F)c4)c3c2)cnc1Cl,5.88% (active)
2,COc1ccc(NC(=O)Nc2ccc3c(ccn3C(=O)c3cccc(F)c3)c2)cc1,31.7% (inactive)
3,O=C(CNc1nc(-c2cccc([N+](=O)[O-])c2)cs1)Nc1cccc([N+](=O)[O-])c1,-15.7% (active)
4,O=C(/C=C/c1ccc(F)cc1)c1ccc(O)cc1,103% (inactive)

# Tested on: HOP-92 NSCLC
# Test: as above
# Details: 10 µM
row,Compound,growth
1,O=[N+]([O-])c1cc(/C=N/Nc2nc(N/N=C/c3ccc(Cl)c([N+](=O)[O-])c3)nc(N3CCCCC3)n2)ccc1Cl,123% (inactive)
2,C#Cc1nc(C(C)=O)cs1,111% (inactive)
3,O=C1[C@H]2Cc3c([nH]c4ccccc34)[C@@H](c3c(Cl)cccc3Cl)N2C(=O)CN1C1CCN(CC2CCCCC2)CC1,54.9% (inactive)
4,O=C1Nc2ccccc2/C1=C/c1ccc(COCC2CO2)n1-c1ccc(O)cc1 (configuration not stated),124% (inactive)
5,CCOc1ccc(NC2=C(Cl)C(=O)c3nc(C)ccc3C2=O)cc1,-87% (active)
6,O=S(=O)(NCCCNc1nccc(-c2[nH]c(-c3ccccc3)nc2-c2ccc(Cl)c(O)c2)n1)c1cccc(F)c1,85.5% (inactive)
7,CN1CCN(Cc2ccc(NC(=O)c3cncc(C#Cc4cnc5ccc(OCC6(C)COC6)nn45)c3)cc2C(F)(F)F)CC1,-70.6% (active)
8,COc1cc2c(cc1OC)C(Sc1ccc(F)cc1)c1c(nc(N)c(C#N)c1N)O2 (configuration not stated),-29.4% (active)
9,Cc1nc(-c2ccccc2O)ccc1C(=O)N=Nc1c(O)[nH]c2ccc(Br)cc12,62.1% (inactive)
10,COc1cc(-c2nnc(SCc3ccc(O)c4ncccc34)n2-c2ccccc2)cc(OC)c1OC,-12.5% (active)
11,NS(=O)(=O)c1ccc(-n2cc(CN3CCCCC3)nn2)cc1,96.6% (inactive)
12,COc1cc(/C=C2\C(=O)Nc3ccccc32)ccc1OCc1ccc(Cl)cc1,112% (inactive)
13,Cc1ccc(-c2nnc(SCc3ccc(O)c4ncccc34)o2)cc1,10.4% (inactive)
14,COc1ccccc1NCc1cccn1Cc1ccc(F)cc1,81.5% (inactive)
15,CCN1CCN(Cc2ccc(C(=O)Nc3ccc(C)c(Oc4ccc(-c5[nH]nc6ncnc(N)c56)cc4)c3)cc2C(F)(F)F)CC1,70.3% (inactive)
16,CCOC(=O)c1c(NC(=O)c2ccccc2C(F)(F)F)sc2c1CCC(=O)C2,40.1% (inactive)
17,CN1CCN(c2ccc(/C=N/n3cnc4oc(-c5ccccc5)cc4c3=N)cc2)CC1,61.4% (inactive)
18,Cn1ccnc1C(=O)/C=C/c1ccc(CNC(=O)c2ccc(S(F)(F)(F)(F)F)cc2)cc1,74.3% (inactive)
19,COc1ccc(NC2=C(Cl)C(=O)c3nc(C)ccc3C2=O)cc1OC,112% (inactive)

row,Compound,growth
1,CCc1nn2c(C)cc(C)nc2c1Cc1ccc(/C=C/CN2CCN(CCOCCOCCN3CCN(C/C=C/c4ccc(Cc5c(CC)nn6c(C)cc(C)nc56)cc4)CC3)CC2)cc1,-5.1% (active)
2,COc1c(N2CC3CCCNC3C2)c(F)cc2c(=O)c(C(=O)N/N=C/c3c[nH]c4ccccc34)cn(C3CC3)c12 (configuration not stated),79.6% (inactive)
3,CC(=O)c1nnn(-c2c(C(=O)n3nc(C)cc3C)sc(=S)n2-c2ccccc2)c1C,113% (inactive)
4,CCCCc1nc(/C=N/Nc2nc(Nc3ccccc3)nc(Nc3ccc(S(N)(=O)=O)cc3)n2)c(Cl)[nH]1,60.1% (inactive)
5,O=C(CNc1nc(-c2cccc([N+](=O)[O-])c2)cs1)Nc1cccc(Cl)c1,104% (inactive)
6,O=C(CSc1nnc(-c2ccc(Cl)cc2)n1-c1ccccc1)Nc1ccc(Br)cc1,-37.7% (active)
7,Cn1ccnc1C(=O)/C=C/c1ccc(NC(=O)c2c(F)c(F)c(F)c(F)c2F)cc1,123% (inactive)
8,CNC(=O)c1cc(N2CCc3cc(NC(=O)Nc4ccc(Cl)c(C(F)(F)F)c4)ccc32)ccn1,68% (inactive)
9,COc1c(N2CC3CCCNC3C2)c(F)cc2c(=O)c(C(=O)N/N=C/c3ccccc3)cn(C3CC3)c12 (configuration not stated),75.3% (inactive)
10,C[C@H](CCC(=O)NCc1ccc(C(=O)Nc2ccccc2N)cc1)[C@H]1CC[C@H]2[C@@H]3[C@@H](O)C[C@@H]4C[C@H](O)CC[C@]4(C)[C@H]3CC[C@]12C,69.1% (inactive)
11,COc1c(N2CC3CCCNC3C2)c(F)cc2c(=O)c(C(=O)N/N=C/c3ccc4c(c3)OCO4)cn(C3CC3)c12 (configuration not stated),67.4% (inactive)
12,O=S(=O)(NCCCNc1nccc(-n2cnc3ccccc32)n1)c1ccc(C(F)(F)F)cc1,80.2% (inactive)
13,C=CCn1c(SCC(=O)Nc2ccc(C(=O)/C=C/c3cc(OC)c(OC)c(OC)c3)cc2)nnc1-c1c[nH]c2ccccc12,63.7% (inactive)
14,Brc1ccccc1/C=N/Nc1nc(N/N=C/c2ccccc2Br)nc(N2CCOCC2)n1,112% (inactive)
15,COc1ccc(-c2cc(-c3ccc(Cl)cc3)c(C#N)c(=O)n2Cc2ccc(C(=O)O)cc2)cc1,98.3% (inactive)
16,CS(=O)(=O)Nc1cc(-c2ccc3ncc(C#N)c(NCc4cccc(F)c4)c3c2)cnc1Cl,-15.7% (active)
17,COc1ccc(NC(=O)Nc2ccc3c(ccn3C(=O)c3cccc(F)c3)c2)cc1,71.6% (inactive)
18,O=C(CNc1nc(-c2cccc([N+](=O)[O-])c2)cs1)Nc1cccc([N+](=O)[O-])c1,-39.4% (active)
19,O=C(/C=C/c1ccc(F)cc1)c1ccc(O)cc1,109% (inactive)
